Screens as filed in PubChem BioAssay.
MCF10A rereplic – A quantitative high throughput screen for small molecules that induce DNA re-replication in MCF 10a normal breast cells; MCF 10A DNA re-replication, Hoechst nuclear intensity, 48 h; Potency, µM (highest dose often 46.1 µM), for inactives: top-dose activity, positive = re-replication, most hits filed as activators; actives 2.9% (n = 350,000); AID 624296, 2012; also: potency is read from the fitted curve at half-maximal effect; % of control where 0% means no effect; nearly all actives have a fitted effect of over 50% in size
SW480 rereplic – A quantitative high throughput screen for small molecules that induce DNA re-replication in SW480 colon adenocarcinoma cells. SW480 DNA re-replication, Hoechst DNA content imaging, 48 h. Potency, µM (top dose mostly 46.1 µM), for the others: at the top dose re-replication activation, most hits filed as activators. actives 1.8% (n = 340,000). AID 624297, 2012; also: potency is read from the fitted curve at half-maximal effect; % of control where 0% means no effect; nearly all actives have a fitted effect of over 55% in size
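Hoechst fluorescence of nuclei (405 nm excitation, 500-530 nm emission) measured by plate-scanning imager after 48 hr compound exposure at 37 C; re-replication scored as increased number of nuclei with elevated intensity.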
uPA generation – qHTS for Inhibitors of Cell Surface uPA Generation; cell surface uPA generation assay, qHTS; Potency, µM (doses to about 38.3 µM), for inactives: top-dose activity change, negative = inhibition, most hits filed as inhibitors; actives 0.31% (n = 330,000); active = well fitted inhibition curve with a large enough effect; inconclusive = small, poorly fitted or top-dose-only effect; inactive = no such curve, though single readings can be large or run the other way; tested in mouse RAW 264.7 cells; also: potency is read from the fitted curve at half-maximal effect; % is scaled to controls: 0 for no effect and ±100 for the full control effect; nearly all actives have a fitted effect of over 55% in size
Giardia kill – Small Molecules that selectively kill Giardia lamblia: qHTS; Giardia lamblia trophozoite viability; activity change, % at 7.66 µM, hits read low; actives 0.15% (n = 340,000); in the data active = activity change below about -80%; inconclusive = between about -30% and that limit;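 also: parasites exposed to compound for two days anaerobically before the ATP read; % is scaled to controls: 0 for no effect and ±100 for the full control effect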
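Media and compound were dispensed first, then trophozoites at 100 cells/well; plates sat 48 hrs at 37 deg C without oxygen before ATP luminescence reagent was added and read after 15-30 min at room temperature.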
* = called active by the depositor; [ ] = dose if it differs, or a comment. Only some compounds are listed: those with a hit (about 4.3% of all), similar ones and a draw of the others. Unless noted, calls follow the shape of the dose curve; as a rule, active = well fitted activation curve with a large enough effect; inconclusive = small, poorly fitted or top-dose-only effect; inactive = no such curve, though single readings can be large or run the other way.

For COC(=O)c1c[nH]c2c1-c1cc(C(=O)OCc3ccccc3)n(S(=O)(=O)c3ccc(C)cc3)c1C(=O)C2=O the results were MCF10A rereplic 12%, SW480 rereplic inconclusive, uPA generation -4% and Giardia kill -19.
COc1ccc(-c2cc(-c3ccccc3)nc(SCC(=O)Nc3nccs3)c2C#N)cc1 was read as MCF10A rereplic inconclusive, SW480 rereplic -5%, uPA generation 3% and Giardia kill 1.
`O=C(COc1cccc2ccccc12)Nc1ccc(Cl)cc1C(=O)O` gave MCF10A rereplic 13%, SW480 rereplic -13%, uPA generation -1% and Giardia kill -1.
Cc1ccc(NC(=O)C2CCN(S(=O)(=O)c3ccc4c(c3)OCCCO4)CC2)nc1 was read as MCF10A rereplic 10%, SW480 rereplic -6%, uPA generation 4% and Giardia kill 1.
Screening Cc1cc2c(cc1C)NC(CC(=O)NCc1ccccc1)C(=O)N2 (configuration not stated) returned MCF10A rereplic 14µM*, SW480 rereplic inconclusive and Giardia kill -15.
Screening COc1ccccc1N(CC(=O)NCC1CCCO1)C(=O)CNS(=O)(=O)c1ccc(Cl)cc1 (configuration not stated) returned MCF10A rereplic 0%, SW480 rereplic 0.73µM*, uPA generation -3% and Giardia kill -8.
For CCOc1ccccc1NC(=O)c1nc(S(=O)(=O)Cc2ccccc2)ncc1Cl the results were MCF10A rereplic 4.1µM*, SW480 rereplic 27%, uPA generation 3.2µM* and Giardia kill 20.
CC(=O)c1ccc(OCCCC(=O)Nc2cc(S(=O)(=O)N3CCCCC3)ccc2C)cc1 was read as MCF10A rereplic -22%, SW480 rereplic inconclusive, uPA generation -5% and Giardia kill 17.
Screening N#CC1CN(Cc2ccccc2)CN(Cc2ccccc2)C1 returned MCF10A rereplic 15µM*, SW480 rereplic inconclusive, uPA generation -3% and Giardia kill -13.
c1csc(-c2noc(COc3ccc4c(c3)CCCC4)n2)c1 was read as MCF10A rereplic 15µM*, SW480 rereplic 7%, uPA generation -5% and Giardia kill 3.
Screening CN1CCO[C@H](c2ccccc2)c2ccccc2C1 returned MCF10A rereplic 9%[20.6 µM] and SW480 rereplic 0%[20.6 µM].
For Cc1c(C)n(Cc2ccc(Cl)cc2)c2ccc(C(=O)NCCN3CCOCC3)cc12 the results were MCF10A rereplic 12µM*, SW480 rereplic inconclusive, uPA generation -10% and Giardia kill -13.
Screening COc1cc(CNC(C)(C)CO)cc(Br)c1OCc1ccc(Cl)cc1Cl returned MCF10A rereplic 18µM*, SW480 rereplic 18%, uPA generation 4% and Giardia kill -4.
For COc1cccc(NC(=O)c2nc(S(C)(=O)=O)ncc2Cl)c1 the results were MCF10A rereplic 5.8µM*, SW480 rereplic 2.3µM*, uPA generation -17% and Giardia kill -10.
Screening O=C(/C=N/O)NCc1cccnc1 returned MCF10A rereplic 15µM*, SW480 rereplic 13µM*, uPA generation -6% and Giardia kill 10.
For CC12CCC3c4ccc(O)cc4CCC3C1CC(=NO)C2O (configuration not stated) the results were MCF10A rereplic 3%, SW480 rereplic -3%, uPA generation -3% and Giardia kill -18.
Screening COc1ccc2c(c1)N(C)/C(=C/c1cccc[n+]1C)S2 returned MCF10A rereplic -15%, SW480 rereplic 3%, uPA generation 7.9µM* and Giardia kill 8.
Screening CC(=O)Nc1ccc(C(=O)Nc2nc(-c3ccccn3)cs2)cc1 returned MCF10A rereplic 17%, SW480 rereplic 10%, uPA generation -5% and Giardia kill 3.
O=[N+]([O-])c1cccc(NC(=S)N2CCc3ccccc32)c1 was read as MCF10A rereplic -2%, SW480 rereplic -8%, uPA generation 8% and Giardia kill -3.
`Cc1ccc(C)c(-n2[nH]c3c4c(ccc3c2=O)C(=O)c2ccccc2C4=O)c1` gave MCF10A rereplic 18µM*, SW480 rereplic -1%, uPA generation 0% and Giardia kill inconclusive.
CC(=O)c1ccc(Nc2c3c(nc4ccccc24)CCCC3)cc1 was read as MCF10A rereplic 15µM*, SW480 rereplic inconclusive, uPA generation inconclusive and Giardia kill 16.
Screening COc1cc(C2C=C(C34CC5CC(CC(C5)C3)C4)NC(=S)N2)cc(OC)c1OC (configuration not stated) returned MCF10A rereplic -1%, SW480 rereplic inconclusive, uPA generation -9% and Giardia kill -7.
O=C(NCc1ccccn1)C1(C(F)(F)F)C/C(=C\Cc2ccccc2)CCCO1 (configuration not stated) was read as Giardia kill 3.
`Cc1cc(C)nc(N/N=C/C2=C(N3CCOCC3)C(=C/c3ccccc3)/CC2)n1` gave MCF10A rereplic 8.2µM*, SW480 rereplic 16µM*, uPA generation -5% and Giardia kill 10.
For CCOc1ccc(C(NC(=O)c2ccco2)c2ccc(OC)c(OC)c2)cc1 (configuration not stated) the results were MCF10A rereplic 3.7µM*, SW480 rereplic inconclusive, uPA generation -3% and Giardia kill 18.
O=C(COc1cccc2ccccc12)Nc1cc(Cl)ccc1C(=O)O was read as MCF10A rereplic 6.5µM*, SW480 rereplic 1%, uPA generation 4% and Giardia kill -12.
`CC[Si](CC)(CC)O[C@H]([C@@H](C)COCOC)[C@@H](C)COCc1ccc(OC)cc1` gave Giardia kill 23.
`COc1ccc(C2CC(c3ccncc3)=NN2c2ccc(S(N)(=O)=O)cc2)cc1` (configuration not stated) gave MCF10A rereplic 2.9µM*, SW480 rereplic 18µM*, uPA generation -12% and Giardia kill -6.
`COc1cc(C=C(c2nc3ccccc3s2)c2nc3ccccc3s2)ccc1O` gave MCF10A rereplic 21µM*, SW480 rereplic inconclusive, uPA generation 2% and Giardia kill 4.
For Cn1c2ccccc2c(=O)c2ccc(C#CC3(N)CCCCC3)cc21 the results were MCF10A rereplic inconclusive, SW480 rereplic inconclusive, uPA generation inconclusive and Giardia kill 6.
`c1ccc(C2=NNC(c3ccccn3)=NN2)nc1` gave MCF10A rereplic -16%, SW480 rereplic inconclusive, uPA generation inconclusive and Giardia kill -19.
`Cc1cccc(CN2CC34C=CC(CC3S2(=O)=O)O4)c1` (configuration not stated) gave Giardia kill 3.
For CCOC(=O)Cc1cnc(NC(=O)CSc2nc3ncnc(N)c3[nH]2)s1 the results were MCF10A rereplic 0.65µM*, SW480 rereplic inconclusive, uPA generation 4% and Giardia kill 8.
